The results in this text go back to PubChem BioAssay AID1508602 (The Scripps Research Institute Molecular Screening Center, 2020).

Several values for one entry are separate records, joined by “and”; a condition that tells them apart may be missing. Equal values may be shown once. The campaign covered roughly 650,000 compounds. About 6,800 (1%) were called active. No stated cut-off is given here; in the data, active means activation above about 4.9%; inactive means the rest. For the sample, actives were picked, then their nearest neighbours and some compounds at random.

Chain of G-protein coupled receptor 151 (Homo sapiens) (Q8TDV0 whole entry, looked up): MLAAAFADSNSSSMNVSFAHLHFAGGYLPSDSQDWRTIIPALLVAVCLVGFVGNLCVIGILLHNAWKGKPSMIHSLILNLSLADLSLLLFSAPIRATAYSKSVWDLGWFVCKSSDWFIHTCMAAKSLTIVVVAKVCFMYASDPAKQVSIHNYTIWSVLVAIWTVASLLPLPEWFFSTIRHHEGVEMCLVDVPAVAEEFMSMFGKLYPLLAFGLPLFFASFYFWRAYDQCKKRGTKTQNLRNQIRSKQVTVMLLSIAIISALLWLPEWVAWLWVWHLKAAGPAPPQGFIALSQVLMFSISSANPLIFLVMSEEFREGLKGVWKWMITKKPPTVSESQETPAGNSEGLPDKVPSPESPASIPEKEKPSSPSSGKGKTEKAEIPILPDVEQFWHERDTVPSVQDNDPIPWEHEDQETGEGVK

The assay has as its target G-protein coupled receptor 151 (Homo sapiens) (UniProt Q8TDV0). In words: activates the human receptor GPR151, primary screen, cell-based, PathHunter beta-arrestin, luminescence (AID 1508602).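 Further: 0% = median of compound wells and 100% = cells with positive control.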 Particulars: PathHunter beta-arrestin GPR151 cells, at 11.2 µM, hits give high values.
In the case of `COc1cccc(NC(=O)N2CCc3nc(-c4ccncc4)nc(N4CCCCC4)c3C2)c1`, the activation is -2.11% (inactive).
For `COc1ccc(NC(=O)C23CCC(C)(C(=O)C2)C3(C)C)c(OC)c1` (configuration not stated), the activation is 0.482% (inactive).
The figure for `Cc1ccc2c(c1)N(CC(=O)N(Cc1ccccc1)Cc1ccc3c(c1)OCO3)C(=O)CO2` is 1.35% (inactive); for `CCOC(=O)CNC(=O)c1sc2ncn(CC(=O)Nc3ccc(C(C)C)cc3)c(=O)c2c1C` it is -1.34% (inactive) and -1.19% (inactive).
The figure for `NC(=O)c1ccccc1NS(=O)(=O)c1cc(C(=O)O)c(Cl)cc1Cl` is 1.03% (inactive).
The figure for `COc1ccc(NC(=S)N2CCN(S(=O)(=O)c3ccc(F)cc3)CC2)c(OC)c1` is 8.74% (active); for `C/C=C/C=C/C(=O)N1C(=O)C(=O)c2ccccc21` it is -4.81% (inactive).
Regarding `CCc1ccc(NS(=O)(=O)c2ccc(Cl)cc2)cc1`, the activation was 5.43% (active).
With `CCCCCC(=O)OCCNC(=O)c1cc2ccccc2oc1=O`, the activation was -0.976% (inactive).
As to `COC(=O)CSc1nc2sc3c(c2c(=O)n1C1CCCCC1)CC(C)(C)OC3`, the activation was -0.897% (inactive).
In the case of `C#CCN1C(=O)C(O)(CC(=O)c2ccc(Br)cc2)c2ccccc21` (configuration not stated), the activation is 4.05% (inactive).
As for `CCSc1nnc(NC(=O)CSc2nc3ccccc3[nH]2)s1`, the figure is 0.0173% (inactive).
`Cc1cccc(C)c1OCC(=O)OCCNC(=O)c1cccnc1`: the activation was 2.35% (inactive).
For `CC1CCCC(NC(=O)C2N(CCN3CCCCC3)C(=O)C3C(C(=O)Nc4cc(Cl)cc(Cl)c4)C4C=CC32O4)C1C` (configuration not stated), the activation is -0.312% (inactive).
As for `Cc1ccc(Cn2c(C)c3cnn(CC(=O)N4CCCC4)c(=O)c3c2C)cc1`, the activation is -0.279% (inactive).
On to `O=C(COc1ccc(S(=O)(=O)Nc2ccc(F)cc2)cc1)NC1CCCC1`, for which the activation is 1.64% (inactive).
Turning to `CCCC1CCC(c2ccc(-c3ccc(CC)cn3)cc2F)CC1` (configuration not stated), the activation was 3.24% (inactive).
As for `N#Cc1c(-c2ccc(F)cc2)cc(-c2ccccc2)nc1SCCOc1ccccc1`, the activation is -0.0587% (inactive).
On to `CCOC(=O)c1cc2cccnc2nc1C`, for which the activation is 0.721% (inactive).
With `CC(=O)COC(=O)CNC(=O)c1ccc(Cl)cc1`, the activation was -1.71% (inactive).
The figure for `CC1=C(C(=O)OCC2CCCO2)C(c2ccccc2F)C2=C(CCCC2=O)N1` (configuration not stated) is 0.289% (inactive).
As for `CCC(=O)N1CCc2cc(S(=O)(=O)CCC(=O)Nc3ccc(C(=O)OC)cc3)ccc21`, the activation is 0.246% (inactive).
`CCCC(=O)Oc1ccc2c(-c3ccccc3)cc(=O)oc2c1`: the activation is 1.03% (inactive).
Take `Cc1ccc(C2=NC(c3cc(Br)ccc3F)NC(c3cc(Cl)ccc3O)C2)cc1` (configuration not stated): the activation was 10.7% (active).
Regarding `CC(C)CC(C(=O)Nc1ccc([N+](=O)[O-])cc1)N1C(=O)c2ccccc2C1=O` (configuration not stated), the activation is 2.66% (inactive).
The figure for `CC(C)(C)C(=O)Nc1ccnn1C1CCN(Cc2ccccc2C(F)(F)F)CC1` is 0.711% (inactive); for `COc1ccc(OC)c(/C=N/n2nnnc2N)c1` it is 8.6% (active); for `Cc1ccc(CS(=O)(=O)CC2Nc3ccc(C(=O)NC4CCCC4)cc3NC2=O)cc1` (configuration not stated) it is -0.216% (inactive).
For the compound `O=C(CNC(=O)c1ccc(NC2CC2)c([N+](=O)[O-])c1)Nc1ccc(F)c(F)c1F`, the activation was 0.807% (inactive).
The figure for `CCc1nc(N2CCC(C(=O)O)CC2)c2oc3ccccc3c2n1` is -2.33% (inactive); for `O=C1CN(CC(=O)Nc2c(Cl)cc(Cl)cc2Cl)CCN1` it is 0.357% (inactive); for `Cc1csc(NC(=O)CSc2nnc(Cc3cccn3C)n2-c2ccccc2)n1` it is 0.245% (inactive).
For the compound `CC(C)C(=O)NC(=S)Nc1ccccc1F`, the activation is 6.35% (active).
As for `O=C1NC2(CCN(CC(=O)N3CCCCC3)CC2)Nc2ccccc21`, the figure is -0.0006% (inactive); as for `CCCCC(CCCC)=N/N=C1\NC(=O)C(CC(=O)O)S1` (configuration not stated), -1.58% (inactive).
In the case of `Cc1nnc(SCC(=O)NCc2ccccc2)s1`, the activation was 6.39% (active).
For `O=C(NCc1ccsc1)c1ccc(-n2cccc2)cc1`, the activation is 6.14% (active).
As for `O=C(CC12CC3CC(CC(C3)C1)C2)Nc1ccc2c(c1)COC2=O`, the figure is -1.36% (inactive) and 1.16% (inactive).
For `COc1ccc(OC)c(NC(=O)CSc2nnc3[nH]c(=O)c(C)c(C)n23)c1`, the activation was 5.91% (active).
As for `COc1ccc(O)c(C(=O)/C=C/c2ccc(F)cc2)c1`, the activation is -1.75% (inactive).
With `CCc1ccc(-c2oc(C)c(C)[n+]2[O-])cc1`, the activation is -2.56% (inactive).
`O=c1c2c([nH]c(=S)n1Cc1ccco1)-c1ccccc1CC21CCCCC1`: the activation was -0.102% (inactive).
As for `COc1cc(NC(=O)NCCN2CCN(c3ccccc3)CC2)cc(OC)c1`, the figure is 0.531% (inactive); as for `CC1(c2ccc3ccccc3c2)NC(=O)N(CC(N)=O)C1=O` (configuration not stated), -0.0365% (inactive); as for `COc1ccc(OC)c(NC(=O)CN(c2cccc(C)c2C)S(C)(=O)=O)c1`, 5.98% (active).
As to `Cc1ccc(S(=O)(=O)N/N=C/c2c[nH]c3ccc(Br)cc23)cc1`, the activation was 0.63% (inactive).
In the case of `COc1cc(Nc2cc(N3CCN(c4ccc(F)cc4)CC3)c3noc4c3c2C(=O)c2ccccc2-4)cc(OC)c1OC`, the activation is 5.65% (active).
`COc1cccc(C(=O)NC(=S)Nc2ccc(OC)cc2OC)c1`: the activation was 10.4% (active).
Consider `COc1ccc(CNC2CCCN(c3nc(C)c4ccc(C)cc4n3)CC2)cc1OC` (configuration not stated), for which the activation was -0.801% (inactive).
Take `Cc1ccc(C(C)C)c(OCCCn2ccnc2)c1`: the activation is 4.92% (active).
In the case of `CCCOc1ccc([N+](=O)[O-])cc1C1NC(=S)NC(C)=C1C(=O)OC` (configuration not stated), the activation was -1.65% (inactive).
In the case of `Cn1c(/C=C2\C(=O)Nc3ccccc32)nc2ccccc2c1=O`, the activation was 1.31% (inactive).
In the case of `CCOc1cc2c(cc1OCC)C(c1cc(F)c(F)c(F)c1)NCC2` (configuration not stated), the activation was -0.242% (inactive).
`Cc1c(N=C(Nc2ccccc2)Nc2ccccc2)c(=O)n(-c2ccccc2)n1C`: the activation was -0.384% (inactive).
The figure for `CCCn1ncc(CN2CCCC(N3CCC(CO)CC3)C2)c1C` (configuration not stated) is 6.31% (active); for `COc1ccc(N2C(=O)C(=O)/C(=C(/O)c3ccccc3)C2c2ccc(Cl)cc2)cc1` (configuration not stated) it is -0.225% (inactive); for `N=C1CCCN1CC(=O)c1ccccc1` it is 0.114% (inactive).
Turning to `O=C(Nc1ccc2oc(-c3cccc(I)c3)nc2c1)c1cc(Br)ccc1Cl`, the activation is -0.461% (inactive).
As to `COc1ccc(OC)c(-c2cc(Cl)c3c(c2)CC(CNC(=O)CSC)O3)c1` (configuration not stated), the activation was 0.143% (inactive).
For the compound `CC(=O)OCC#CCSc1nc2ccccc2o1`, the activation was -0.909% (inactive).
`CCOC(=O)CSc1nc2sc(C(=O)OCC)c(C)c2c(=O)n1Cc1ccccc1`: the activation is 2.6% (inactive).
As for `COc1cccc(C=O)c1OC(=O)c1ccc(Cl)c([N+](=O)[O-])c1`, the figure is 1.65% (inactive); as for `COc1ccc(-c2c(C)nn3c(NCCN(C)C)cc(C)nc23)cc1`, 0.306% (inactive); as for `COC(=O)c1ccccc1NC(=O)c1ccc(CN(c2ccc(C)c(C)c2)S(C)(=O)=O)cc1`, -0.0331% (inactive).
As for `Cc1cc(=O)[nH]c(SCC(=O)Nc2cccc3ccccc23)n1`, the activation was 15.8% (active).
Take `CCOc1ccc(C(=O)Nc2ccccc2I)cc1[N+](=O)[O-]`: the activation was 2.03% (inactive).
For `O=C1N[C@@H](Cc2ccccc2)C(=O)N2CCN(C(=O)c3ccc(OC(F)(F)F)cc3)C[C@H]12`, the activation was -1.02% (inactive).
Regarding `CCNc1nc(NCC)nc(C(=O)O)n1`, the activation is -0.247% (inactive).
In the case of `OCCn1c(SCCSc2nc3ccccc3n2CCO)nc2ccccc21`, the activation was -0.408% (inactive).
As for `CCOC(=O)c1[nH]c2ccc(OC)cc2c1NC(=O)CN(C)C`, the figure is 6.75% (active).
Consider `CN(Cc1ccno1)C(=O)CC1C(=O)NCCN1Cc1ccoc1` (configuration not stated), for which the activation was 1.36% (inactive).
As for `CCc1cc(C(=O)COc2ccc([N+](=O)[O-])cc2)c(O)cc1O`, the activation was -0.273% (inactive).
For the compound `COc1ccccc1Cc1nc(-c2ccc(OC)c(OC)c2)no1`, the activation is 1.66% (inactive).
The figure for `O=C(C1CC1)N1CC[C@H]2[C@H](CCCN2C/C=C/c2ccco2)C1` is 0.174% (inactive); for `Cc1ccc([N+](=O)[O-])cc1S(=O)(=O)Nc1cccc(N(C)C)c1` it is 0.193% (inactive); for `CNC(=O)C(NC(=O)c1ccc([N+](=O)[O-])cc1)C12CC3CC(CC(C3)C1)C2` (configuration not stated) it is 0.352% (inactive).
The figure for `COc1ccc(CCNC(=O)Cn2cnc3sc4c(c3c2=O)CCC4)cc1OC` is 0.328% (inactive); for `CCN(CC)c1nc(Nc2cc(OC)c(OC)c(OC)c2)nc(N2CCOCC2)n1` it is 5.49% (active).
`COc1cc([N+](=O)[O-])ccc1NC(=S)NCc1cc(C)n(C)n1`: the activation was 6.53% (active).
As for `CC(C)NC(=O)CSc1nccn1Cc1ccco1`, the figure is 0.992% (inactive).
As to `Cc1cccc(NC(=S)N(CCCN2CCCC(C)C2)Cc2cccs2)c1` (configuration not stated), the activation is 2.67% (inactive).
Consider `Fc1cccc(C2=NC3(CCCC3)NC2=S)c1`, for which the activation is 1.94% (inactive).
Consider `COP(=O)(OC)C(OC(=O)NC(=O)C(Cl)(Cl)Cl)c1ccccc1` (configuration not stated), for which the activation is 0.583% (inactive).
For the compound `CCC(C)(C)NC(=O)CN(C(=O)c1csnn1)c1cccc(C)c1C`, the activation is -1.04% (inactive).
Regarding `CCC(CC)NCc1cc(OC)c(OC)cc1Br`, the activation was 0.484% (inactive).
Take `Cc1ccc2nc3c(cc(C(=O)NC4CCCCC4)c(=N)n3C(C)C)c(=O)n2c1`: the activation is 0.735% (inactive).
As for `C=CCN(c1ccc(C(=O)Nc2ccc(Br)c(Cl)c2)cc1)S(C)(=O)=O`, the figure is 0.888% (inactive).
